The values below come from PubChem BioAssay (NCI).

About 83,000 compounds went through this panel and 20% of them were active in at least one assay; those are over-represented in the sample as a whole.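 48-hour exposure, single concentration, 96-well plates; percent growth endpoint where 0 means no net growth. Active: below 10.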 Unmarked numbers belong to inactive results. Activity calls are given as the source filed them.

Some test systems named below: NCI-H23 lung; NCI-H226 lung; NCI-H322M lung; HOP-62 NSCLC; NCI-H460 lung; HOP-92 NSCLC; NCI-H522 lung; A549/ATCC NSCLC; 786-0 renal; COLO 205 colon; DU-145 prostate; K-562 leukemia; MALME-3M melanoma; MDA-MB-231 breast; RXF 393 renal; SF-268 CNS; SF-295 CNS; SF-539 CNS; UACC-257 melanoma; M14 melanoma.
What all share (assay): NCI-60 one-dose screen, 48 h (100 = growth as untreated, 0 = no growth, -100 = all killed)
What all share (conditions): 10 µM unless noted

With `CCCCCCCCCCCCCCCCCCOc1ccccc1CC(=O)OCC[N+](CC)(CC)CC`, the growth was 13.1% in the experiment on NCI-H23 lung; 53.7% with NCI-H226 lung; 70.6% in the experiment with NCI-H322M lung; 41% in the experiment with HOP-62 NSCLC; 34.6% in the experiment with NCI-H460 lung; 6.81% (active) in the experiment on HOP-92 NSCLC. Also, the growth in the experiment on NCI-H522 lung is 10.5%; in the experiment with A549/ATCC NSCLC, 29.3%; with 786-0 renal, 22.6%; in the experiment on COLO 205 colon, -27.3% (active); in the experiment with DU-145 prostate, 33.9%; with K-562 leukemia, 6.67% (active). Besides, the growth was -8.97% (active) in the experiment with MALME-3M melanoma; -17.3% (active) in the experiment on MDA-MB-231 breast; -16.9% (active) in the experiment on RXF 393 renal; 23.8% in the experiment on SF-268 CNS; 27.9% with SF-295 CNS; 18.5% with SF-539 CNS. The growth with UACC-257 melanoma was 48.1%; in the experiment on M14 melanoma it was 26.8%.
As for `COc1cc(C2CC(c3ccc(SC)cc3)=NN2C(C)=O)cc(OC)c1OC` (stereo not given), the growth in the experiment on NCI-H23 lung was 70.5%; with NCI-H226 lung it was 85.3%; in the experiment on NCI-H322M lung it was 91%; in the experiment on HOP-62 NSCLC it was 80.1%; with NCI-H460 lung, 48.6%; with HOP-92 NSCLC it was 83.7%. Moreover, the growth is 35.2% in the experiment with NCI-H522 lung; 58% with A549/ATCC NSCLC; 84.6% in the experiment on 786-0 renal; 64.6% with COLO 205 colon; 91% with DU-145 prostate; 31.1% in the experiment on K-562 leukemia. For the same compound, the growth in the experiment on MALME-3M melanoma was 59.6%; in the experiment on MDA-MB-231 breast, 85.3%; in the experiment on RXF 393 renal, 77.7%; with SF-268 CNS, 77.2%; with SF-295 CNS it was 44.1%; in the experiment on SF-539 CNS, 78.1%. Further, the growth in the experiment with UACC-257 melanoma is 79.4%; in the experiment on M14 melanoma, 44.3%.
For `O=c1ccn(Cc2cn(-c3c4ccccc4nc4ccccc34)nn2)c(=O)[nH]1`, the growth was 94% in the experiment with NCI-H23 lung; 102% in the experiment on NCI-H226 lung; 99.2% in the experiment with NCI-H322M lung; 97.7% with HOP-62 NSCLC; 96.5% in the experiment on NCI-H460 lung; 84.7% in the experiment on HOP-92 NSCLC. For the same compound, the growth with NCI-H522 lung is -57.4% (active); in the experiment with A549/ATCC NSCLC, 91.2%; in the experiment with 786-0 renal it was 90.9%; in the experiment on COLO 205 colon, 108%; in the experiment with DU-145 prostate, 74.6%; with K-562 leukemia, 33.1%. The growth with MALME-3M melanoma is 98.6%; with MDA-MB-231 breast, 89.4%; with RXF 393 renal, 98.2%; in the experiment on SF-268 CNS, 99.6%; in the experiment with SF-295 CNS it was 106%; with SF-539 CNS, 101%. The growth in the experiment on UACC-257 melanoma is 85.6%; with M14 melanoma it was 98.4%.
Consider `COc1cccc2c(=O)c3c(sc12)c(NCCCN)nc1ccccc13`, for which the growth was 59.7% with NCI-H23 lung; 63.4% in the experiment with NCI-H226 lung; 64.4% in the experiment with NCI-H322M lung; 53.2% in the experiment on HOP-62 NSCLC; -30.1% (active) in the experiment with NCI-H460 lung; 45.7% in the experiment on HOP-92 NSCLC. The growth in the experiment on NCI-H522 lung was 56.5%; in the experiment on A549/ATCC NSCLC, 36.3%; with 786-0 renal, 68.2%; in the experiment on COLO 205 colon it was -24.6% (active); with DU-145 prostate, 33.1%; in the experiment on K-562 leukemia, -7.71% (active). Also, the growth was 90.9% with MALME-3M melanoma; 10.3% in the experiment with MDA-MB-231 breast; 61% in the experiment on RXF 393 renal; 61.4% in the experiment on SF-268 CNS; 72.8% in the experiment with SF-295 CNS; 56.1% with SF-539 CNS. Moreover, the growth is 94.1% in the experiment on UACC-257 melanoma and 33.9% with M14 melanoma.
Turning to `S=c1nc(-c2ccccc2)oc(=NC2CCCCC2)n1C1CCCCC1`, the growth is 61.1% with NCI-H23 lung; 105% with NCI-H226 lung; 28.3% in the experiment with NCI-H322M lung; 62.8% in the experiment on HOP-62 NSCLC; 10.7% with NCI-H460 lung; -24.9% (active) in the experiment with HOP-92 NSCLC. The growth in the experiment on NCI-H522 lung is -25.6% (active); in the experiment on A549/ATCC NSCLC it was 31.5%; with 786-0 renal it was 43%; with COLO 205 colon it was 58.8%; in the experiment on DU-145 prostate it was 13.4%; in the experiment with K-562 leukemia, -42.6% (active). Also, the growth in the experiment with MALME-3M melanoma was 94.9%; in the experiment on MDA-MB-231 breast, 81.8%; in the experiment on RXF 393 renal it was 81.5%; with SF-268 CNS it was 34.1%; in the experiment on SF-295 CNS, 2.95% (active); in the experiment on SF-539 CNS it was 65.2%. Besides, the growth with UACC-257 melanoma was 95%; in the experiment on M14 melanoma, 84.8%.
Take `O=C1CSC(c2c(Cl)cccc2Cl)N1c1nc(Cl)cc(=O)[nH]1` (stereo not given): the growth was 104% in the experiment with NCI-H23 lung; 99.8% in the experiment with NCI-H226 lung; 177% with NCI-H322M lung; 95.8% in the experiment with HOP-62 NSCLC; 101% in the experiment with NCI-H460 lung; 65% with HOP-92 NSCLC. Also, the growth is 75.8% with NCI-H522 lung; 103% in the experiment with A549/ATCC NSCLC; 90.7% in the experiment on 786-0 renal; 111% with COLO 205 colon; 123% in the experiment with DU-145 prostate; 93.2% in the experiment on K-562 leukemia. Moreover, the growth with MALME-3M melanoma is 216%; in the experiment on MDA-MB-231 breast, 108%; with RXF 393 renal, 113%; with SF-268 CNS, 106%; with SF-295 CNS it was 91.3%; with SF-539 CNS, 102%. In addition, the growth in the experiment on UACC-257 melanoma is 99.6%; with M14 melanoma, 106%.
In the case of `Cc1cc(=O)[nH]c(=O)n1Cc1cn(-c2c3ccccc3nc3ccccc23)nn1`, the growth in the experiment on NCI-H23 lung is 94%; in the experiment with NCI-H226 lung it was 105%; in the experiment on NCI-H322M lung, 105%; in the experiment on HOP-62 NSCLC, 95.6%; in the experiment with NCI-H460 lung, 99.3%; with HOP-92 NSCLC, 67.6%. Further, the growth with NCI-H522 lung was -74.3% (active); in the experiment with A549/ATCC NSCLC it was 92.3%; in the experiment on 786-0 renal, 79.4%; in the experiment on COLO 205 colon, 96.1%; in the experiment on DU-145 prostate, 15.7%; in the experiment on K-562 leukemia it was 7.13% (active). The growth in the experiment on MALME-3M melanoma is 93.6%; with MDA-MB-231 breast it was 77.3%; in the experiment with RXF 393 renal, 90.7%; with SF-268 CNS, 90.4%; in the experiment on SF-295 CNS it was 102%; in the experiment on SF-539 CNS, 98.9%. Moreover, the growth in the experiment on UACC-257 melanoma was 67%; in the experiment on M14 melanoma it was 97.8%.
Regarding `COc1cc(-c2nc3sccn3c2-c2ccnc(NCCCNS(=O)(=O)c3ccc(F)cc3)n2)ccc1F`, the growth is 52.6% with NCI-H23 lung; 52.1% in the experiment on NCI-H226 lung; 102% with NCI-H322M lung; 90.2% in the experiment with HOP-62 NSCLC; 79.5% in the experiment with NCI-H460 lung; 79.4% in the experiment on HOP-92 NSCLC. Besides, the growth was 47.7% in the experiment with NCI-H522 lung; 83.2% in the experiment on A549/ATCC NSCLC; 96.7% in the experiment with 786-0 renal; 56.9% in the experiment on COLO 205 colon; 76.1% in the experiment on DU-145 prostate; 38.2% in the experiment with K-562 leukemia. Besides, the growth in the experiment on MALME-3M melanoma was 75.1%; with MDA-MB-231 breast, 86.1%; with RXF 393 renal it was 71.6%; in the experiment on SF-268 CNS, 74.2%; in the experiment with SF-295 CNS it was 57.1%; in the experiment with SF-539 CNS, 95.6%. The growth with UACC-257 melanoma is 77.8%; with M14 melanoma it was 53.6%.
